The panel holds about 83,000 compounds, 20% with a hit somewhere; the sample as a whole holds those more often.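 Negative percent growth values reflect cell death: -40 means 40% of the cells present at the start died, and -100 means all died.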 A number with no mark means an inactive call. Calls of active or inactive are those of the source. The calls were made as follows: active = growth percent below 10; inactive = the rest.
test system: LOX IMVI melanoma; assay: NCI-60 one-dose screen, 48 h (100 = growth as untreated, 0 = no growth, -100 = all killed); details: 10 µM

Structure (SMILES) | growth
CC(=O)OCC1CCCO1 (stereo not given) | 98%
N#CCCc1ccc(O)cc1 | 107%
Nc1ccc(N=Nc2ccc(S(=O)(=O)O)cc2)c2ccccc12 | 100%
O=C1OC(=O)C2C1C1(Cl)C(Cl)=C(Cl)C2(Cl)C2C(=O)OC(=O)C21 (stereo not given) | 98.4%
O=c1[nH]nc(SC2CCCCC2)c(=O)[nH]1 | 92.8%
Cc1cc(C(O)(c2ccc(Nc3ccccc3)cc2)c2ccc(Nc3ccc(S(=O)(=O)O)cc3)cc2)ccc1N (stereo not given) | -65.9% (active)
CN(C)c1ccc2oc(=O)c3ccccc3c2c1 | 88.8%
Cc1ccc(CCCC(=O)O)c(C)c1 | 99.3%
COc1ccc(C(O)c2ccccc2)cc1 (stereo not given) | 86.2%
FC(F)(F)c1ccc2c(c1)N(CCCN1CCN(C3CC3)CC1)c1ccccc1S2 | 37.6%
CCC(C)(O)c1ccc(C)cc1 (stereo not given) | 106%
CC(C)(N)COS(=O)(=O)O | 113%
Cc1cc(C)cc(NCCC#N)c1 | 105%
O=C(O)CSCSCC(=O)O | 97.3%
O/N=C/c1ccc(O)cc1O | 105%
Cc1cc2ccccc2c(O)c1C#N | 94.4%
O=C(O)/C=C/C(=O)NCc1ccccc1 | 97%
Cc1cc2nc(CO)[nH]c2cc1C | 110%
NC(=O)NC(=O)c1ccc(Cl)cc1 | 103%
CCCCOC(OCCCC)c1ccccc1 | 92.7%
NC(=O)c1ccc(N=C(N)N=C(N)N)cc1 | 100%
CCOc1ccccc1/C=N/Nc1nc2ccccc2o1 | 94.1%
CO[C@H]1C[C@@H]2CC[C@@H](C)[C@@](O)(O2)C(=O)C(=O)N2CCCC[C@H]2C(=O)O[C@H]([C@H](C)C[C@@H]2CC[C@@H](O)[C@H](OC)C2)CC(=O)[C@H](C)C=C(C)[C@@H](O)[C@@H](OC)C(=O)[C@H](C)C[C@H](C)/C=C/C=C/C=C1C | 51.9%
O=C(NCCNC(=O)c1ccc(Cl)cc1Cl)c1ccc(Cl)cc1Cl | 94.9%
COC(=O)/C=C/C(=O)NC(N)=O | 97.1%
Cc1ccc(O)c(C(=O)c2ccccc2)c1 | 99.3%
CN(C)c1ccc(C(c2ccc(O)cc2)c2ccc(N(C)C)cc2)cc1 | 88%
Nc1ccc(N)c([N+](=O)[O-])c1 | 100%
CCOC(=O)c1[nH]c(C)c(C(C)=O)c1C | 82.2%
CC(C)C1CCCCC1O (stereo not given) | 96.3%
